Read-out in assay [1]: Human Leukocyte Antigen - DR isotype (HLADR), HLA-DRA (gene 3122)
The assay can be described thus: BSK_3C_HLADR: BioMAP Diversity Plus: 3C Assay for Human Leukocyte Antigen - DR isotype (HLADR) Biomarker Activity (AID 2283019).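 As to outcome: ELISA of cell-surface HLA-DR on HUVEC 24 h after dosing.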 To be noted: primary human endothelial cells (HUVEC); actives raise or lower the signal. Put shortly: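 Endothelial cells from human umbilical vein are treated with test chemical; after 24 h, HLA-DR levels are measured by ELISA. Data are fitted in both directions using DMSO as the baseline.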

Read-out in assay [2]: Interleukin-8 (IL8), CXCL8 (gene 3576)
Put plainly: BSK_3C_IL8: BioMAP Diversity Plus: 3C Assay for Interleukin-8 (IL8) Biomarker Activity (AID 2283020). To be noted: primary human endothelial cells (HUVEC); actives raise or lower the signal. Put shortly: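 Endothelial primary cells of human umbilical vein origin are dosed with chemical; after 24 h the IL-8 biomarker is measured by ELISA, and concentration–response is fitted in both directions versus DMSO.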

Read-out in assay [3]: Monokine induced gamma interferon (MIG), CXCL9 (gene 4283)
Put plainly: BSK_3C_MIG: BioMAP Diversity Plus: 3C Assay for Monokine induced gamma interferon (MIG) Biomarker Activity (AID 2283021).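 As to AC50: MIG protein level measured by immunoassay in the treated endothelial cultures.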 To be noted: primary human endothelial cells (HUVEC); actives raise or lower the signal. Put shortly:
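Endothelial primary cells (human umbilical vein) are dosed with test chemical in the 3C system. MIG levels are measured by ELISA at 24 h and fitted in both directions relative to DMSO.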

Assay [4] deals with human Vitamin D Receptor (VDR), VDR (gene 7421) (UniProt P11473). Put plainly: ATG_VDR_TRANS: Attagene TRANS-FACTORIAL HepG2 Assay for human Vitamin D Receptor (VDR) (AID 2283022; active = hit-call score of the fitted dose curve at least 0.9, where 1 is the maximum). The gist of the method:
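Fluorescence of labelled reporter cDNA fragments, resolved by capillary electrophoresis, gives mRNA induction after 24 h treatment of HepG2 cells carrying transfected Gal4-fusion reporter units. Activity is fitted in the positive direction with DMSO as baseline.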

Assay [5] in a line: BSK_3C_SRB: Viability Assessment in the BioMAP Diversity Plus: 3C Assay (AID 2283023).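 Also: fitted both ways against DMSO so a hit may be signal rise or drop.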 To be noted: primary human endothelial cells (HUVEC). Put shortly:
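Cells were dosed with chemical, cultured 24 h, fixed with 10% TCA, stained with 0.1% SRB and read at 560 nm. Human umbilical vein endothelium was used; DMSO served as negative control and baseline.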

Read-out in assay [6]: Matrix Metallopeptidase 1 (MMP1), MMP1 (gene 4312)
The assay can be described thus: BSK_BE3C_MMP1: BioMAP Diversity Plus: BE3C Assay for Matrix Metallopeptidase 1 (MMP1) Biomarker Activity (AID 2283024). The settings on record: primary human bronchial epithelial cells; actives raise or lower the signal. The gist of the method:
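MMP1 signal, measured by ELISA after a 24 h chemical exposure of human primary bronchial epithelial cells, is analysed with bidirectional fitting using DMSO as negative control.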

Assay [7] can be described thus: BSK_3C_Vis: BioMAP Diversity Plus: 3C Assay for Morphology Visualization (AID 2283025).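 Also: fitted both ways so gain or loss versus DMSO counts.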 The settings on record: primary human endothelial cells (HUVEC). The gist of the method:
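Morphology read by light microscopy serves as a background control for the multiplexed 3C assay in human umbilical vein endothelial cells, taken 24 h after dosing, with DMSO as the negative control and bidirectional curve fitting.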

Read-out in assay [8]: Pselectin, SELP (gene 6403)
The assay can be described thus: BSK_4H_Pselectin: BioMAP Diversity Plus: 4H Assay for Pselectin Biomarker Activity (AID 2283026). To be noted: primary human endothelial cells (HUVEC); actives raise or lower the signal. The gist of the method:
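Endothelial primary cells (human umbilical vein) are dosed, incubated 24 h, and assayed for surface P-selectin by ELISA; responses in either direction are fitted relative to the DMSO negative control.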

Assay [9] is described as follows: BSK_4H_SRB: Viability Assessment in the BioMAP Diversity Plus: 4H Assay (AID 2283027).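 Also: cells exposed to compound for 24 h before staining.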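 As to AC50: curves fitted both ways versus DMSO so AC50 may be loss or gain.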 To be noted: primary human endothelial cells (HUVEC). The gist of the method: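 HUVEC, 24 h post-dose; 10% TCA fix, 0.1% SRB stain, A560 nm. Total protein = overt cytotoxicity, parallel to biomarker read. Bidirectional fit vs DMSO baseline.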
Assay [10] can be described thus: BSK_BE3C_SRB: Viability Assessment in the BioMAP Diversity Plus: BE3C Assay (AID 2283028).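 As to AC50: fitted both ways so AC50 may mark signal gain or loss versus DMSO.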 To be noted: primary human bronchial epithelial cells. Put shortly: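 Overt cytotoxicity was assessed as total protein in confluent human primary bronchial epithelial cultures 24 h after chemical addition, using 0.1% sulforhodamine B staining read at 560 nm.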
Read-out in assay [11]: Thrombomodulin, THBD (gene 7056)
Put plainly: BSK_3C_Thrombomodulin: BioMAP Diversity Plus: 3C Assay for Thrombomodulin Biomarker Activity (AID 2283029). The settings on record: primary human endothelial cells (HUVEC); actives raise or lower the signal. Put shortly:
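Endothelial cells from umbilical vein are dosed with test chemical and incubated 24 h. Thrombomodulin is then quantified by ELISA, with DMSO serving as negative control and activity baseline.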

Read-out in assay [12]: Urokinase-type plasminogen activator receptor (uPAR), PLAUR (gene 5329)
The assay can be described thus: BSK_4H_uPAR: BioMAP Diversity Plus: 4H Assay for Urokinase-type plasminogen activator receptor (uPAR) Biomarker Activity (AID 2283030). To be noted: primary human endothelial cells (HUVEC); actives raise or lower the signal. Put shortly:
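Chemicals are dosed onto human vascular endothelial primary cells (umbilical vein). After 24 h, uPAR is read by ELISA. Gain or loss of signal is fitted relative to DMSO.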

Read-out in assay [13]: Vascular endothelial growth factor receptor 2 (Homo sapiens) (UniProt P35968)
Put plainly: BSK_4H_VEGFRII: BioMAP Diversity Plus: 4H Assay for Vascular endothelial growth factor receptor 2 (VEGFR2) Biomarker Activity (AID 2283031). The settings on record: primary human endothelial cells (HUVEC); actives raise or lower the signal. Put shortly: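 VEGFRII levels on human vascular endothelial primary cells were determined by ELISA at 24 hours post-dosing, with gain- or loss-of-signal fitted against DMSO controls.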

Read-out in assay [14]: Human Leukocyte Antigen - DR isotype (HLADR), HLA-DRA (gene 3122)
Put plainly: BSK_BE3C_HLADR: BioMAP Diversity Plus: BE3C Assay for Human Leukocyte Antigen - DR isotype (HLADR) Biomarker Activity (AID 2283032). To be noted: primary human bronchial epithelial cells; actives raise or lower the signal. Put shortly:
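Chemicals are dosed onto BE3C bronchial epithelial cultures of human origin and left 24 h. HLA-DR is then measured by ELISA, and the endpoint is fitted in both directions using DMSO as the activity baseline.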

Read-out in assay [15]: Vascular cell adhesion molecule 1 (VCAM1), VCAM1 (gene 7412)
Put plainly: BSK_4H_VCAM1: BioMAP Diversity Plus: 4H Assay for Vascular cell adhesion molecule 1 (VCAM1) Biomarker Activity (AID 2283033).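 As to outcome: cell-surface VCAM-1 protein measured by ELISA.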 To be noted: primary human endothelial cells (HUVEC); actives raise or lower the signal. Put shortly: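 Chemicals are added to primary human umbilical vein endothelial cells. After 24 h, VCAM-1 levels are measured by ELISA. Values come from bidirectional fitting referenced to DMSO.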

Read-out in assay [16]: Interferon-gamma inducible Protein 10 (IP10), CXCL10 (gene 3627)
Put plainly: BSK_BE3C_IP10: BioMAP Diversity Plus: BE3C Assay for Interferon-gamma inducible Protein 10 (IP10) Biomarker Activity (AID 2283034). The settings on record: primary human bronchial epithelial cells; actives raise or lower the signal. Put shortly: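 IP-10 quantified by ELISA serves as the endpoint. Cells: primary human bronchial epithelium, read 24 h after compound addition. Activity is derived by bidirectional fitting with DMSO as negative control.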

Read-out in assay [17]: Monokine induced gamma interferon (MIG), CXCL9 (gene 4283)
The assay can be described thus: BSK_BE3C_MIG: BioMAP Diversity Plus: BE3C Assay for Monokine induced gamma interferon (MIG) Biomarker Activity (AID 2283035).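 As to outcome: MIG protein measured by ELISA in BE3C cultures after 24 h of dosing.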 The settings on record: primary human bronchial epithelial cells; actives raise or lower the signal. Put shortly:
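Dose cells (human primary bronchial epithelial), incubate 24 h, quantify MIG by ELISA, then fit concentration–response in both directions relative to DMSO control.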

Read-out in assay [18]: Transforming growth factor beta 1 (TGFb1), TGFB1 (gene 7040)
Put plainly: BSK_BE3C_TGFb1: BioMAP Diversity Plus: BE3C Assay for Transforming growth factor beta 1 (TGFb1) Biomarker Activity (AID 2283036;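 as to outcome: TGF-b1 protein level measured by ELISA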). The settings on record: primary human bronchial epithelial cells; actives raise or lower the signal. The gist of the method:
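Bronchial epithelial primary cells are treated with test chemical, then TGF-b1 is quantified by ELISA after 24 hours. Values derive from bidirectional fitting against DMSO, with cytotoxicity checked by SRB staining in parallel cultures.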

Read-out in assay [19]: Plasminogen activator inhibitor-1 (PAI1), SERPINE1 (gene 5054)
Put plainly: BSK_BE3C_PAI1: BioMAP Diversity Plus: BE3C Assay for Plasminogen activator inhibitor-1 (PAI1) Biomarker Activity (AID 2283037). To be noted: primary human bronchial epithelial cells; actives raise or lower the signal. The gist of the method:
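Values derive from bidirectional fitting against DMSO baseline of PAI-1 levels, measured by ELISA in human bronchial epithelial cells 24 h after compound addition.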

Values joined by “and” are separate entries in the source; they are usually repeats but may differ in a detail not shown here. Equal entries are not always repeated. Inconclusive results are not listed. Where a structure was tested more than once in an assay, its records may differ in their call. Active and inactive are the calls of the source. The calls were made as follows, unless noted: active = hit-call score of the fitted dose curve at least 0.9, where 1 is the maximum; inactive = score below 0.9.

human Vitamin D Receptor (VDR), VDR (gene 7421), sequence (P11473 whole entry, looked up, the tested form may be a part): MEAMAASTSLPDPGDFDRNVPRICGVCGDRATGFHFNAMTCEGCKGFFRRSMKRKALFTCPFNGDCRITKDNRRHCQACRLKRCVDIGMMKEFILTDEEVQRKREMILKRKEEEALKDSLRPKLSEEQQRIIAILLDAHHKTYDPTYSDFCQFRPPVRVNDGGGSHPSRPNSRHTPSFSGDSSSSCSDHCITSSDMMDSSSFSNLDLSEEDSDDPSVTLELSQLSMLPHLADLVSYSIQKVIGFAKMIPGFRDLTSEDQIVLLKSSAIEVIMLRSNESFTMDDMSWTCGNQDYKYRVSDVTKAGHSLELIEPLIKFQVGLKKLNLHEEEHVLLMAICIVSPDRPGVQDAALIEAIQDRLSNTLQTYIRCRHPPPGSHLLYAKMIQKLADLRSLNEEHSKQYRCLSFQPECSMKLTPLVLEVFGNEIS

Regarding `CC1(C)C(C=C(Cl)Cl)C1C(=O)OCc1cccc(Oc2ccccc2)c1` (stereo not drawn), the results for the AC50 in [1], in assay [5] and in assay [7] were 5.44 µM (active), 6.15 µM (active) and 20 µM (active), respectively. The outcome in [2], in assay [3], in [4], in assay [6], in assay [8] and in [9] was inactive. The result in assay [10], in [11], in [12], in [13], in [14] and in assay [15] was inactive. Besides, the outcome in assay [16], in assay [17] and in assay [18] was inactive.

For the molecule `COCCO`, the result in [1], in [2], in assay [3], in assay [4], in [5] and in [6] was inactive. Moreover, the result in assay [7], in assay [8], in [9], in assay [10], in [11] and in assay [14] was inactive. Moreover, the result in assay [15], in [16] and in [18] was inactive.

In the case of `Oc1ccc(C(c2ccc(O)cc2)C(Cl)(Cl)Cl)cc1`, the AC50 in [1] was 33.5 µM (active); in assay [2] it was 15.5 µM (active); in [3], 30.7 µM (active); in assay [5] it was 16.4 µM (active); in assay [6], 33.1 µM (active); in [7], 29.4 µM (active). The concentration at half-maximal activity (AC50) in [8] was 20 µM (active); in [9] it was 19.3 µM (active); in assay [10] it was 30.2 µM (active); in assay [11], 6.1 µM (active); in [14], 26.5 µM (active); in assay [15] it was 26 µM (active). Also, the AC50 in [16] is 29.3 µM (active). Besides, the result in assay [4] and in assay [18] was inactive.

`N#CSCSc1nc2ccccc2s1`: the half-maximal activity concentration (AC50) is 2.3 µM (active) and 5.63 µM (active) in assay [1]; 8.35 µM (active) and 14.4 µM (active) in assay [2]; 11 µM (active) and 11.9 µM (active) in [3]; 5.31 µM (active) and 5.24 µM (active) in [5]; 7.12 µM (active) and 11.3 µM (active) in assay [6]; 4.4 µM (active) and 4.82 µM (active) in [7]. The concentration at half-maximal activity (AC50) was 1.24 µM (active) and 5.49 µM (active) in assay [8]; 3.51 µM (active) and 10.6 µM (active) in assay [9]; 5.15 µM (active) in assay [10]; 35.8 µM (active) in assay [11]; 6.17 µM (active) and 12.1 µM (active) in assay [14]; 5.21 µM (active) and 12.8 µM (active) in assay [15]. In addition, the AC50 in [16] is 9.03 µM (active) and 11.8 µM (active); in [17], 9.86 µM (active) and 12.2 µM (active); in [18], 11.2 µM (active); in assay [19], 4.99 µM (active) and 11.8 µM (active). The call in assay [4], in assay [10], in [11] and in assay [18] was inactive.

In general, AC50 refers to the concentration giving half of the maximal activity seen.

Values taken from PubChem BioAssay (EPA / NIEHS).
